Experimental data taken from PubChem BioAssay (NCATS).
Records with an inconclusive call do not appear. A call without a number means that no potency is given here. Unmarked numbers belong to inactive results. Active and inactive are the calls of the source. Calls come from the whole dose curve; as a rule, active = well fitted cell-killing curve with a large enough effect; inconclusive = small, poorly fitted or top-dose-only effect, or effect the other way; inactive = flat fitted curve, though single readings scatter.

What was measured:
Assay in all cases: Primary qHTS to identify gynecologic anti-cancer compounds using libraries of approved drugs and bioactive compounds (AID 1345084); note: nearly all actives have a fitted effect of over 55% in size
Conditions in all cases: Gynecologic cancer cell panel viability, ATPlite luminescence, 48 h; series mostly up to 57.5 µM
SKOV3 = test system: SKOV3
How it was run: (§1)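 Cytotoxicity screen measuring ATP content by luciferase luminescence. Each compound is applied at five concentrations for 48 h at 37 C with 5% CO2.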

Tov-21-G = test system: Tov-21-G
How it was run: as §1

Tov112D = test system: Tov112D
How it was run: as §1
Potency is the fitted concentration of half-maximal effect.

SMILES: O=C(CO)N1CCC(c2[nH]nc(-c3ccc(Cl)cc3)c2-c2ccncn2)CC1
- Potency (SKOV3): inactive
- Potency (Tov-21-G): inactive
- Potency (Tov112D): inactive

SMILES: COc1cc(Nc2nc3ccccc3nc2NS(=O)(=O)c2ccc(NC(=O)c3ccc(C)c(OC)c3)cc2)cc(OC)c1
- Potency (SKOV3): inactive
- Potency (Tov-21-G): inactive
- Potency (Tov112D): inactive

SMILES: COc1ccc(CCC(=O)Nc2nc3ccc(Cl)cc3s2)cc1OC
- Potency (SKOV3): inactive
- Potency (Tov-21-G): inactive
- Potency (Tov112D): inactive

SMILES: O=C(CC12CC3CC(CC(C3)C1)C2)Nc1cccc2nc(NCCNCCO)ccc12
- Potency (SKOV3): inactive
- Potency (Tov-21-G): inactive
- Potency (Tov112D): inactive

SMILES: Cc1ccccc1C(C(=O)NC1CCCCC1)N(C(=O)CNc1ccc(C#N)cc1)c1cccc(F)c1 (stereo unspecified)
- Potency (SKOV3): inactive
- Potency (Tov-21-G): inactive
- Potency (Tov112D): inactive

SMILES: CC1=C(C(=O)Nc2cc3cn[nH]c3cc2F)C(c2ccc(C(F)(F)F)cc2)CC(=O)N1 (stereo unspecified)
- Potency (SKOV3): inactive
- Potency (Tov-21-G): inactive
- Potency (Tov112D): inactive

SMILES: CCN(CCO)CCCOc1ccc2c(Nc3cc(CC(=O)Nc4cccc(F)c4)[nH]n3)ncnc2c1
- Potency (SKOV3): inactive
- Potency (Tov-21-G): inactive

SMILES: Cc1cnc(-c2cc(N3CCN(C(=O)CCS(C)(=O)=O)CC3)ncc2Cl)c(C)c1
- Potency (SKOV3): inactive
- Potency (Tov-21-G): inactive
- Potency (Tov112D): inactive

SMILES: O=C(O)CCNc1cc(N2CCc3ccccc3CC2)nc(-c2ccccn2)n1
- Potency (SKOV3): inactive
- Potency (Tov-21-G): inactive
- Potency (Tov112D): inactive

SMILES: c1ccc(CNc2nc(N3CCOc4ccccc43)nc3c2CCCC3)cc1
- Potency (SKOV3): inactive
- Potency (Tov-21-G): inactive
- Potency (Tov112D): inactive

SMILES: c1ccc(-c2oc3ncnc(NC[C@@H]4CCCO4)c3c2-c2ccccc2)cc1
- Potency (SKOV3): inactive
- Potency (Tov-21-G): inactive

SMILES: O=C1C(c2c(O)[nH]c3ccccc23)=Nc2ccccc21
- Potency (SKOV3): inactive
- Potency (Tov-21-G): inactive
- Potency (Tov112D): inactive

SMILES: CN1CCC(COc2cnc(-c3cccc(Cn4nc(-c5cccc(C#N)c5)ccc4=O)c3)nc2)CC1
- Potency (SKOV3): inactive
- Potency (Tov-21-G): inactive
- Potency (Tov112D): inactive

SMILES: CNC(=O)c1c(-c2ccc(F)cc2)oc2cc(N(CCO)S(C)(=O)=O)c(C3CC3)cc12
- Potency (SKOV3): inactive
- Potency (Tov-21-G): inactive
- Potency (Tov112D): inactive

SMILES: Clc1ccc(C2(c3ccc(-c4cn[nH]c4)cc3)CCNCC2)cc1
- Potency (SKOV3): 31.6 µM (active)
- Potency (Tov-21-G): 12.6 µM (active)
- Potency (Tov112D): inactive

SMILES: OC[C@H]1O[C@@H](OCCc2ccc(O)cc2)[C@H](O)[C@@H](O)[C@H]1O
- Potency (SKOV3): inactive
- Potency (Tov-21-G): inactive
- Potency (Tov112D): inactive

SMILES: C[C@@]1(c2cc(-c3cncnc3)c(F)cc2F)CCSC(N)=N1
- Potency (SKOV3): inactive
- Potency (Tov-21-G): inactive
- Potency (Tov112D): inactive

SMILES: CNC1CCC(N(Cc2cccc(-c3ccncc3)c2)C(=O)c2sc3ccccc3c2Cl)CC1 (stereo unspecified)
- Potency (SKOV3): 25.1 µM (active)
- Potency (Tov-21-G): inactive
- Potency (Tov112D): inactive

SMILES: CN[C@@H](C)[C@H]1[C@H](O)C[C@@]2(C)[C@@H]3CC[C@H]4C(C)(C)[C@@H](NC)CC[C@@]45C[C@@]35CC[C@]12C
- activity change, negative = cytotoxicity (SKOV3): 0% [at 11.6 µM]
- activity change, negative = cytotoxicity (Tov-21-G): -6.08% [at 11.6 µM]
- activity change, negative = cytotoxicity (Tov112D): -2.44% [at 11.6 µM]

SMILES: CCN1C[C@H](C)n2c(c(O)c3c(=O)n(Cc4ccc(F)c(Cl)c4)nc(C(=O)NC)c32)C1=O
- Potency (SKOV3): inactive
- Potency (Tov-21-G): inactive
- Potency (Tov112D): inactive

SMILES: O=C(Nc1cccc(C(F)(F)F)c1)Nc1cc(S(=O)(=O)NC2CC2)ccc1-c1ccsc1
- Potency (SKOV3): inactive
- Potency (Tov-21-G): inactive
- Potency (Tov112D): inactive

SMILES: CC(=O)Nc1cccc(-n2c(=O)n(C3CC3)c(=O)c3c(Nc4ccc(I)cc4F)n(C)c(=O)c(C)c32)c1
- Potency (SKOV3): inactive
- Potency (Tov-21-G): inactive
- Potency (Tov112D): inactive

SMILES: Cc1cc(-c2ncc(CC(=O)Nc3ccc(-c4cnccn4)cn3)cc2C)ccn1
- Potency (SKOV3): 39.8 µM (active)
- Potency (Tov-21-G): inactive
- Potency (Tov112D): inactive

SMILES: CN(C)CCOc1cc(-c2cn[nH]c2)ccc1NC(=O)C1COc2ccccc2O1 (stereo unspecified)
- Potency (SKOV3): inactive
- Potency (Tov-21-G): inactive
- Potency (Tov112D): inactive

SMILES: CCc1cccc(CC)c1NC(=O)N1Cc2[nH]nc(NC(=O)c3ccc(N4CCN(C)CC4)cc3)c2C1
- Potency (SKOV3): inactive
- Potency (Tov-21-G): 12.6 µM (active)

SMILES: O=S(=O)(O)c1ccc2cc(N=Nc3cc(S(=O)(=O)O)c4cccnc4c3O)ccc2c1
- Potency (SKOV3): inactive
- Potency (Tov-21-G): inactive
- Potency (Tov112D): inactive

SMILES: COc1ccc(-c2nc3ccc(C4=NNC(=O)CC4C)cc3[nH]2)cc1 (stereo unspecified)
- Potency (SKOV3): 35.5 µM (active)

SMILES: O=C(c1ccc(C(=O)N2CCC(N3CCCC3)CC2)c(Nc2ccccc2)c1)N1CCC(N2CCCC2)CC1
- Potency (SKOV3): inactive
- Potency (Tov-21-G): inactive
- Potency (Tov112D): inactive

SMILES: Cc1nc2c([nH]1)CCN(C(=O)c1ccc(NC(=O)c3ccccc3-c3ccccc3)cc1)c1ccccc1-2
- Potency (SKOV3): inactive
- Potency (Tov-21-G): inactive
- Potency (Tov112D): inactive

SMILES: Cc1cc(C(C)Nc2ccccc2)c2nc(N3CCOCC3)cc(=O)n2c1 (stereo unspecified)
- Potency (SKOV3): inactive
- Potency (Tov-21-G): inactive
- Potency (Tov112D): inactive

SMILES: CN(C)CCCNC(=O)c1ccc(-c2cc(O)c3ncccc3c2)cc1
- Potency (SKOV3): inactive
